Reference: PubChem BioAssay AID1578 (Sanford-Burnham Center for Chemical Genomics, 2009)
Among all 290,000 compounds or so, about 3,000 (1%) were called active. No stated cut-off is given here; in the data, active means inhibition mostly above about 36% (no sharp cut-off); inactive means mostly below about 34%. For the sample, actives were picked, then their nearest neighbours and some compounds at random.

Assay: NOD1 signaling inhibitors, primary screen, cell-based, luminescence, uHTS (AID 1578);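 further: HEK-293T reporter cells stimulated with the NOD1 agonist gamma-tri-DAP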
Settings: NOD1-driven NF-kB luciferase reporter cells, at 4 µM, stronger effect = higher value

Structure (SMILES) | inhibition
Cc1ccc(-n2c(SCc3ccc(C#N)cc3)nnc2-c2ccccn2)cc1 | 2.2% (inactive)
COc1cc2c(cc1OC)C(c1ccc(-c3ccc(Cl)cc3Cl)o1)=NCC2 | 58.8% (inactive)
O=C(NCCc1ccccc1)C(=O)N/N=C/c1ccccc1C(F)(F)F | -5.8% (inactive)
CC(C)(C)c1ccc(C(=O)N/N=C/c2cccc(Cl)c2)cc1 | 72.3% (active)
CC(C)CC(COCc1cccc(Cl)c1)N1CCN(C(=O)c2ccc(C(F)(F)F)cc2)CCC1=O (configuration not stated) | -7.1% (inactive)
O=C1CC(N2CCN(c3ccc(O)cc3)CC2)C(=O)N1c1ccc2c(c1)OCO2 (configuration not stated) | -26.7% (inactive)
Cc1nc2ccc(F)cc2cc1C(=O)Nc1ccc(Cl)c(Cl)c1 | -34% (inactive)
CCOc1ccc(/C(O)=C2/C(=O)C(=O)N(c3ncccn3)C2c2ccccc2)cc1 (configuration not stated) | 91.5% (active)
COc1ccc(C(=O)C[n+]2ccc3ccccc3c2C)cc1 | -2.3% (inactive)
COc1cc(C(=O)NC(=S)N(C)Cc2ccccc2)cc(OC)c1OC | -14.8% (inactive)
Cc1ccc2c(C)nc(Nc3nc(CSc4nc5ccccc5[nH]4)cc(=O)[nH]3)nc2c1 | 90.5% (active)
Cc1c(C(=O)N2CCN(c3ccccn3)CC2)sc2ncnc(N3CCOCC3)c12 | -12.5% (inactive)
Cc1ccsc1/C=N/Nc1cccc(C(=O)O)c1 | 84% (active)
COc1cc(/C=C/CO)cc(OC)c1OC/C=C(\C)CCC=C(C)C | 0.8% (inactive)
O=C(CCC(=O)NC1CCCCCC1)Nc1nnc(C(F)(F)F)s1 | -18.1% (inactive)
COc1cc(C2NC(=S)NC(C)=C2C(=O)Nc2ccc(C)cc2)ccc1O (configuration not stated) | -50% (inactive)
Cc1ccc(NC(=O)c2sc3ccccc3c2Cl)nc1 | -21.7% (inactive)
Cc1ccc(C2(C)NC(=O)N(CC(=O)Nc3cc(S(=O)(=O)N(C)C)ccc3C)C2=O)cc1 (configuration not stated) | -19.4% (inactive)
Nc1ncnc(NC2CCS(=O)(=O)C2)c1[N+](=O)[O-] (configuration not stated) | 11.8% (inactive)
CC/C(=N\NC(=S)Nc1cccc(C)c1)c1ccccc1 | 48.5% (active)
CCOc1ccc(-c2[nH]ncc2Oc2cccc(OC)c2)c(O)c1 | 10.8% (inactive)
Cc1cnc(NC(=O)c2nn(C)cc2[N+](=O)[O-])s1 | 24.8% (inactive)
CCCCc1nc2ccc(S(=O)(=O)O)cc2[nH]1 | 7.8% (inactive)
CC(=O)c1cccc(NC(=O)CNC(=O)Cc2ccccc2)c1 | 19.8% (inactive)
O=C(O)c1ccc(Cl)cc1NC(=O)C1CCCO1 (configuration not stated) | -22% (inactive)

Structure (SMILES) | inhibition
COc1ccc(CCNC(=O)c2ccc(-c3ccc([N+](=O)[O-])cc3Cl)o2)cc1OC | 95.8% (active)
c1ccc2c(c1)OCC(c1nn3c(Cn4nnc5ccccc54)nnc3s1)O2 (configuration not stated) | -10.7% (inactive)
CCCCN(C)Cc1cc(=O)oc2ccc3ccccc3c12 | -5.4% (inactive)
O=C(c1ccc(F)cc1)C(CN1CCOCC1)c1ccccc1 (configuration not stated) | 67.3% (active)
O=C(Cn1c(=O)oc2cc(S(=O)(=O)N3CCCC3)ccc21)Nc1ccc(C(F)(F)F)cc1 | 8.8% (inactive)
O=C1C(N2CCOCC2)=C(n2nnc3ccccc32)C(=O)c2ccccc21 | 101% (active)
O=C(Nc1ccc(F)cc1)c1nc[nH]c1C(=O)Nc1ccc([N+](=O)[O-])cc1 | 45% (inactive)
CCCCCN1C=CC(=C2C(=O)c3ccccc3C2=O)C=C1 | 93.3% (active)
COC(=O)c1oc2ccccc2c1-n1cccc1 | -6% (inactive)
N=c1c2c(n(Cc3ccc(Br)cc3)c3c1CCC3)CCCC2 | 39% (inactive)
Cc1cc(Oc2ccccc2)nc(-c2ccccc2O)n1 | -12.6% (inactive)
CCc1nc(CN2CCN(c3ccc(C(F)(F)F)cn3)CC2)c(C)[nH]1 | -4.8% (inactive)
COc1ccc(C(=O)CC(=O)Nc2ccc([N+](=O)[O-])cc2)cc1 | -14.5% (inactive)
Cc1cccc(C(=O)C2CCN(S(=O)(=O)c3cccc(C(=O)O)c3)CC2)c1 | 12.2% (inactive)
COCc1c(C(=O)OCC(=O)c2c(N)n(CC(C)C)c(=O)n(C)c2=O)oc2ccccc12 | 32% (inactive)
CC(C)=C(C#N)c1nc2ccccc2s1 | -26.3% (inactive)
Cc1cc(C)c(S(C)(=O)=O)c(S(=O)(=O)c2ccc(Cl)cc2)n1 | -33.9% (inactive)
O=c1[nH]c([N+](=O)[O-])nn1C(c1ccccc1)c1ccccc1 | 6.5% (inactive)
CCOc1cc(C2NC(=O)NC(c3ccccc3)=C2C(C)=O)ccc1OCC(N)=O (configuration not stated) | 14.5% (inactive)
COc1ccc(C2C(C#N)=C(N)Oc3c2c(C)nn3-c2ccccc2)cc1Cn1nc(C)c([N+](=O)[O-])c1C (configuration not stated) | 85% (active)
Cc1cc(/C=N/Nc2ccc([N+](=O)[O-])cn2)c(C)n1-c1ccccc1 | -31.3% (inactive)
CCOC(=O)Cc1cnc(NC(=O)CSc2nc(C)c(CC)c(=O)[nH]2)s1 | -29.1% (inactive)
CC(C1CC1)N(Cc1ccccc1)C(=S)Nc1ccccc1Cl (configuration not stated) | -9.7% (inactive)
N#Cc1cnc(SCC(=O)NNC(=O)COc2cccc3ccccc23)nc1N | -19.9% (inactive)
COc1ccc(-c2cnc(N)nc2-c2ccc(OCc3ccccc3)cc2O)cc1 | -0.9% (inactive)

Structure (SMILES) | inhibition
Cc1ccc2nsnc2c1S(=O)(=O)Nc1ccccc1C(=O)O | -10.2% (inactive)
COc1ccc2[nH]c3c4c(ccc3c2c1)C(=O)C=CC4=O | 51% (active)
Cc1ccc(NC(=S)NC(NC(=O)N(C)C)C(Cl)(Cl)Cl)cc1 (configuration not stated) | -18.2% (inactive)
CCOC(=O)c1ccc(NC(=S)NCCc2ccccc2F)cc1 | -22.7% (inactive)
CCOC(=O)c1c(C)[nH]c(C(=O)COC(=O)c2ccccn2)c1C | 1% (inactive)
Cc1ccc(SCC(=O)NCCN2C(=O)CSC2=O)c(C)c1 | -23.2% (inactive)
C/C(=N/NC(=O)c1ccncc1)c1ccc(NC(=O)c2ccccc2)cc1 | -8.8% (inactive)
C/C(=N\NC(=O)c1nnn(-c2nonc2N)c1CSc1ccccc1)c1cccnc1 | -4.5% (inactive)
O=C(Nc1cccc(Cl)c1)c1cc(N=Nc2ccc([N+](=O)[O-])cc2Cl)ccc1O | 95.3% (active)
CC(C)(C)n1cnc2cc(NC(=O)c3ccccc3)ccc21 | -12.2% (inactive)
CCOc1ncccc1C(=O)Nc1cc(S(=O)(=O)N2CCOCC2)ccc1N1CCCC1 | 0.1% (inactive)
O=C(NCCCn1ccnc1)/C(=C\c1cccnc1)NC(=O)c1ccco1 | -5.2% (inactive)
CCN(CC)Cc1c(O)ccc2c([N+](=O)[O-])c(C)n(-c3ccc(OC)cc3)c12 | -5.7% (inactive)
Cc1ccc(OCCSCc2nnc(NC(=O)Nc3cccc(Cl)c3)s2)cc1 | 13.6% (inactive)
CCOC(=O)CSc1ccc(-c2nc3cc(C)c(C)cc3[nH]2)cn1 | -40.2% (inactive)
COc1cccc(OCC(=O)Nc2ccncc2)c1 | -11.4% (inactive)
CCCN1CCN(C(=O)c2oc3c(Cl)cccc3c2C)CC1 | 11.7% (inactive)
O=C(O)c1ccc(N/N=C/c2ccc(-c3ccccc3)cc2)cc1 | -27% (inactive)
CCOC(=O)c1c(C)[n+]([O-])c2ccc3c(non3O)c12 | -24.8% (inactive)
O=CNCc1nc2ccccc2n1CCCc1ccccc1 | -1.8% (inactive)
Nc1ccc(Nc2ccccc2N)cc1 | 2.7% (inactive)
CN(C)S(=O)(=O)N1CCC(Oc2cccc(C(=O)NC3CCOC3)c2)CC1 (configuration not stated) | -17.9% (inactive)
CCCCS(=O)(=O)/C=C\C=C/S(=O)(=O)CCCC | 97.7% (active)
NC1=NC(=O)/C(=C/c2cn(CCC(=O)O)nc2-c2ccc(Cl)cc2)S1 | -34.5% (inactive)
CC(C)On1c(SCC(=O)N(C)C)nc2ccccc2c1=O | -1.8% (inactive)

Structure (SMILES) | inhibition
CCNc1oc(/C=C/c2ccc(OCC)cc2)nc1C#N | 64.9% (active)
O=C(NCc1ccccc1)C1CCCN(S(=O)(=O)c2ccc(-n3cnnn3)cc2)C1 (configuration not stated) | 34.5% (inactive)
Cc1ccc(C(=O)N2CCc3ccccc32)o1 | -15.8% (inactive)
Cc1ccc(-c2nc(C=Nc3ccc(O)cc3)c(O)o2)cc1 | 57.6% (active)
O=S(=O)(c1ccc(S(=O)(=O)n2cnc3ccccc32)cc1)N1CCCCCC1 | 8.9% (inactive)
CC(C)c1ccccc1NC(=O)COC(=O)c1cccnc1 | -18.3% (inactive)
COc1ccc(-c2cc(C)no2)cc1S(=O)(=O)NCCCN1CCN(c2ccccc2)CC1 | -7.4% (inactive)
COC(=O)c1ccc2nc(-c3cccc(N)c3)cn2c1 | 40.5% (inactive)
Cc1ccccc1NC(=O)c1c(-c2ccccc2)noc1C | -7.9% (inactive)
Brc1ccc(/C=N/Nc2ccc3ccccc3n2)cc1 | -39.3% (inactive)
c1cncc(-c2nnc3sc(C4CCCCC4)nn23)c1 | -14.1% (inactive)
O=C(NNC1=C(C(=O)C(F)(F)F)CCC1)c1cccc(O)c1 | -26.1% (inactive)
CCN(CC(=O)Nc1ccc(NC(C)=O)cc1)C(=O)C1COc2ccccc2O1 (configuration not stated) | -17.6% (inactive)
COc1cccc(C(=O)N/N=C/C(Br)=C/c2ccccc2)c1 | 63.6% (active)
CCCc1nc(NCCO)c(C#N)c2c1CCCC2 | 17.9% (inactive)
CC(C)NC(=O)NC(=O)COC(=O)c1cc[n+]([O-])cc1 | -6.6% (inactive)
COc1cccc2cc(-c3cc(=O)oc4ccc(OCC(C)=O)cc34)oc12 | 39% (inactive)
CSCCC(NC(=O)c1cccc(C)c1)C(=O)O (configuration not stated) | 2% (inactive)
O=C(Cn1nnc(-c2cc(C(F)(F)F)cc(C(F)(F)F)c2)n1)NNC(=S)Nc1ccc(Cl)cc1 | 10.2% (inactive)
CCOCCOC(=O)Cn1cnc2scc(-c3ccc(C)cc3)c2c1=O | -15.2% (inactive)
CCOCCCNC(=S)N1CCN(CC)CC1 | -22.2% (inactive)
CC(=O)c1ccc(Oc2ccc(C(=O)c3ccc(C)c(C)c3)cc2[N+](=O)[O-])cc1 | 69.6% (active)
